Experimental data taken from PubChem BioAssay AID1508600 (Functional Genomics Laboratory (NCATS/FGL), 2020).
The campaign covered roughly 53,000 sequences. About 3,700 (7%) were called active.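 The calls were made as follows: active = gene knockdowns whose robust z-score for IL-1 alpha signal is at least 2 or at most -2, so actives lie on both sides; inactive = the rest.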 Only a selection was taken, and actives are over-represented in it overall.

Assay: Components of the Cytosolic LPS Sensing Pathway: Gene Identification via Genome-wide siRNA Screen;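 also: robust z of the log signal after scaling to non-targeting control siRNA wells of the plate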
Conditions: RAW264.7 macrophages, IL-1a HTRF, actives lie on both sides, screened at 100 nM (by protocol), cells primed 5 h with Pam3CSK4 first
Summary of the method: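 Supernatant IL-1a by HTRF from RAW264.7 cells primed with Pam3CSK4 (5 hours) and transfected with LipidA (24 hour) after 48h siRNA knockdown at 100 nM; cell viability checked with CellTiter-Glo.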

Sequence	z-score
GGAUCCUAGCCUUUUAUCATT against Cep70	-1.11 (inactive)
GGAAAUCAGUGAACAUCUUTT against Tshr	0.525 (inactive)
CACGGUACAGUACGAUUGATT against Rcan2	0.143 (inactive)
GGAUGCAGUACGAAAUUCUTT against Psmd1	-2.93 (active)
GGCAGACAACUUCUACCAATT against Crim1	2.52 (active)
GGUGAUCUAGAAACAACCCTT against Tmco5	0.243 (inactive)
GGAUAUGGUUAAAGCCAAATT against Zg16	-0.172 (inactive)
GGAUUUCAAAUGGAAACAATT against Vmn1r45	-1.15 (inactive)
GCCCAUGUAUCCAAAAGAATT against Cnmd	-1.59 (inactive)
CCAGGUGUAUAAUAAGAUGTT against Atp8b3	0.271 (inactive)
GCGAUUCAGAGACCUAUGGTT against Aven	-2.22 (active)
CCACCUCAAGUCAAAGACUTT against Cggbp1	-0.445 (inactive)
GGCAUUGACCCUUCUUGGATT against Stam2	-0.395 (inactive)
GCCUCCUAUCCUGGGAAGATT against Prss3	2.54 (active)
GGAUAUAGGUGUGAUCUAGTT against Mxra7	0.9 (inactive)
GGACCAUUCUGGCUACUCATT against Ankrd34b	-2.17 (active)
GGAUGAAUUCAUUGAAGAATT against Btk	0.321 (inactive)
GGAAAAAAUCUGCAUCCGATT against Neu1	-0.415 (inactive)
CGAUAUGUGUUUGUAAUGGTT against Atp6v1d	-0.853 (inactive)
CCGAUUUUGUGGCCUCAUGTT against Emg1	-0.578 (inactive)
GGAAGUGGAACAGGACGUATT against Caps2	-1.17 (inactive)
GGCUAUGGAAACCACCACATT against Nrg3	-1.21 (inactive)
GCUGACCGGCAUUUACCAUTT against Mcm2	2.78 (active)

Sequence	z-score
CGGGAAAGAGAUCAUCCCUTT against Nr1i2	-3.3 (active)
GGACCAAGUGGAGAAAGAATT against Nkx6-1	-0.622 (inactive)
GGAGUAUAUCUCGUUUAUATT against Ube2e2	-0.221 (inactive)
GACAAAACUCAUUGUUCUUTT against Taf11	1.16 (inactive)
GGGAAUGGCUAAUGUUUAUTT against Stk38l	2.32 (active)
GGACUCUCAAUGAUGAAUATT against Map7d3	1.85 (inactive)
CCUUCUCUGCCUCGAUGAUTT against Cox14	-1.23 (inactive)
GGAUGACUGAAUGAUGGGATT against Tcl1b5	-2.15 (active)
UCACUUGUACCAAAAAUGATT against Adcy1	-1.43 (inactive)
GGGCAAACCGGAAAAACAGTT against Ccdc71	-2.06 (active)
CCAAACCUAUUCUGAGAUGTT against Klrg2	-0.0403 (inactive)
GCCAAAUUAGCAGCUUGUGTT against Rln3	-0.0674 (inactive)
GCAUGAGUUAUCAUAAUCATT against Itgb2	1.04 (inactive)
GGAAGCAUUGAUUUUCAUCTT against Prok2	1.82 (inactive)
UGAAUCACCACCCGGAAUGTT against Pcbd2	0.41 (inactive)
GGCUGAGAAUGCAAGAAUGTT against Krt32	-0.446 (inactive)
CGUAUUGCCUUAGUGUAUGTT against Olfr433	-2.7 (active)
GGCGAGUUUUCCUCUUCAGTT against Sync	1.08 (inactive)
GGCUGUGGAUUUCUCUCUGTT against Kng1	-0.334 (inactive)
GUACUAGCUAAUUGGGCCATT against Speer4b	0.651 (inactive)
GGCUGUGCUCCUUGUUAGUTT against Olfr1143	-0.083 (inactive)
GGUAUUUGAAUUUCGUCCCTT against Zc3h15	0.122 (inactive)
GGUUAUGUCGCUAAGGAAATT against Tmem50a	-0.392 (inactive)

Sequence	z-score
CCGAAUAUCGAGUUCCCAATT against Ceacam20	-0.0196 (inactive)
GGUAGAGAUGUACAUUUGGTT against Chrdl2	-1.72 (inactive)
GGGAGUCCUGAAGGACUACTT against Lgmn	-0.0947 (inactive)
GGAGUUUCAAGAAAAAAGGTT against Map3k21	1.08 (inactive)
GCUAUUGGGUAGAUUGAUATT against Baat	0.251 (inactive)
GCUUAAUCAACUGGUACUATT against Olfr19	-1.7 (inactive)
CCAAAGUCUGUUAAUGGGUTT against 4921517D22Rik	0.401 (inactive)
CCCUGUAUAUAUUUGCUGATT against Clca3a2	2.78 (active)
GUAGUUGUUCUGAGAAAUCTT against Krtap19-2	-0.49 (inactive)
GGUCAUCCUUCUAUUCUCUTT against Olfr648	-2.01 (active)
GGAAGUUUGAGUUUGAGCUTT against Fbxl21	1.79 (inactive)
GGCUGAUUCAUUUGGGAACTT against Olfr9	0.805 (inactive)
GGUAAUGAGACGCGGUUUATT against Ina	0.202 (inactive)
CCUCUUUCGACAAGAGCUCTT against Atp1a3	0.904 (inactive)
GGUGCAAGUGCAGUUUCAATT against Fxyd6	2.38 (active)
GGACUGGUUCUUCAGUACCTT against Cradd	2.21 (active)
CCAGGUUCUCCGAAUCUCUTT against Cpa1	-0.854 (inactive)
GGCCAGACAAAUGAUGCCATT against Slc25a30	-3.04 (active)
GGCAGAGAAAUGGGCAAUGTT against Hcar1	2.12 (active)
GCUAUUUAUCACCAAGACATT against Plpp6	-1.64 (inactive)
GGAAAUAAGCAGCGCAUGCTT against Ippk	-1.27 (inactive)
GGAGUAACAACACAACAUUTT against Mab21l1	1.43 (inactive)
GGAGAUCCAGGCAAUUUUUTT against Pink1	0.779 (inactive)
